From the supplement of paper PMC10732440
± gives the standard deviation of the averaged measurements.

Tested on: Caenorhabditis elegans N2 infected with Nematocida parisii ERTm1
Assay: progeny production relative to DMSO uninfected control; higher = more progeny despite microsporidia infection (inhibition of infection with low host toxicity)
Details: infection time 6 days; 40 µM
Procedure, shortened: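 Bleach-synchronised wild-type C. elegans L1 larvae (100 per well) were placed in 96-well plates with K-medium, E. coli OP50 and 15,000 N. parisii spores/μL, with compound pinned to 100 μM or 40 μM in 1% DMSO. Plates were shaken at 21°C for 6 days; worms were then Rose Bengal-stained, flatbed-scanned and counted with WorMachine, each compound and dose tested three times. Progeny production is given as a percentage of the spore-free vehicle control, averaged across replicates.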

SMILES | progeny production
COC1CC2CCC(C)C(O)(O2)C(=O)C(=O)N2CCCCC2C(=O)OC(C(C)CC2CCC(OCCO)C(OC)C2)CC(=O)C(C)/C=C(\C)C(O)C(OC)C(=O)C(C)CC(C)/C=C/C=C/C=C/1C (stereo not given) | 5.45 ± 2.7%
C[C@H]1CC[C@@]2(O)C(C)(C)[C@@H]3CC[C@@]2(C)[C@H]1C3 | 6.77 ± 4.3%
Cc1nc(N(C)C(=O)Cc2ccc(-c3ccccn3)cc2)sc1S(N)(=O)=O | 3.86 ± 0.4%
Oc1ccc2[nH]c(-c3ccccc3)nc2c1 | 5.32 ± 3.2%
O=P(O)(O)C(CCCc1cccc(Oc2ccccc2)c1)S(=O)(=O)O (stereo not given) | 5.45 ± 0.36%
CCCCCCCCC(CP(=O)(O)C(C)N)C(=O)O (stereo not given) | 7.53 ± 0.85%
CCNC(=O)Nc1cc(-c2ccccc2)c(-c2cncc(C(=O)O)c2)cn1 | 3.89 ± 0.4%
CCCCCCCc1[nH]c2ccccc2c(=O)c1O | 7.38 ± 1.2%
Cc1ncc([N+](=O)[O-])n1CC(O)CN1CCOCC1 (stereo not given) | 9.17 ± 4.5%
NC1C2CC3CC(C2)CC1C3 (stereo not given) | 4.96 ± 2.6%
O=C(CSc1nnc(Br)n1-c1ccc(C2CC2)c2ccccc12)Nc1ccc(C(=O)O)cc1Cl | 3.49 ± 1.1%
CCc1cc(Nc2cc(=O)n(CCN3CCN(C(=O)c4ccccc4)CC3)c(=O)[nH]2)ccc1C | 5.16 ± 2.4%
NC(=O)c1ccccc1NC(=O)c1ccc(C(=O)Nc2ccccc2C(N)=O)cc1 | 8.47 ± 2.6%
CC(C)Oc1ccc(-n2cnc3cc(/C=C\c4ccc(C(C)(C)O)cc4)ccc32)cc1 | 5 ± 1.6%
NCc1ccc(S(N)(=O)=O)cc1 | 5.64 ± 3.5%
Cc1nc2ccc(Cl)cc2c(-c2ccccc2)c1CC(=O)O | 6.84 ± 5.6%
Nc1nc(C(F)(F)F)cc2c1[nH]c(=O)n2Cc1ccccc1 | 2.69 ± 0.61%
NC(=O)c1nccn([C@@H]2O[C@H](CO)[C@@H](O)[C@H]2O)c1=O | 6.9 ± 2.3%
O=C(c1nc2c(C(F)(F)F)cc(C3CC3)cn2c1Cl)N1CCN([C@H]2CC[C@H](O)CC2)C(=O)C1 | 3.88 ± 1.4%
O=C(O)C[C@H]1CC[C@H](c2ccc(-c3ccc(Nc4ccc(C(F)(F)F)nc4)cn3)cc2)CC1 | 4.2 ± 3.2%

SMILES | progeny production
COc1ccc(SC(=O)N[C@H](CCC(=O)O)C(=O)O)cc1 | 9.06 ± 7.1%
Clc1ccc(COC(Cn2ccnc2)c2ccc(Cl)cc2Cl)c(Cl)c1 (stereo not given) | 4.89 ± 1.7%
COc1ccc2sc3c(c2c1)NC(C)CNC3=O (stereo not given) | 7.35 ± 2.7%
C[C@H](c1cccc2ccccc12)N(C)Cc1ccccc1 | 3.94 ± 1.7%
COC(=O)Nc1nc2cc([S+]([O-])c3ccccc3)ccc2[nH]1 (stereo not given) | 6.27 ± 3.5%
O=C(O)/C=C/C=C/c1cccc(Oc2cc(Cl)cc(Cl)c2)c1 | 7.69 ± 2.2%
CC(C)(C)c1cccc(-c2nc3cc(C(=N)N)ccc3[nH]2)c1O | 2.13 ± 0.25%
O=c1oc2ccc(Br)cc2cc1CSc1ncc[nH]1 | 6.6 ± 2.9%
CCN(CC)CCCC(C)Nc1ccnc2cc(Cl)ccc12 (stereo not given) | 8.75 ± 5.2%
OC1O[C@H](CSc2ccc(F)cc2)[C@@H](O)[C@H]1O (stereo not given in full) | 5.22 ± 0.52%
O=S(=O)(NCB(O)O)c1cc2c(Cl)ccc(Cl)c2s1 | 4.07 ± 0.53%
CC1CN(c2ncnc3c2c(-c2ccccc2)cn3-c2ccc(F)cc2)CC(C)O1 (stereo not given) | 4.39 ± 1.6%
Cc1c(OCC(F)(F)F)ccnc1C[S+]([O-])c1nc2ccccc2[nH]1 (stereo not given) | 6.74 ± 4.3%
O=C(O)c1cc(-c2ccccc2)nc2ccccc12 | 6.15 ± 0.79%
CCOC(=O)N[C@@H]1CC[C@@H]2[C@@H](C1)C[C@H]1C(=O)O[C@H](C)[C@H]1[C@H]2/C=C/c1ccc(-c2cccc(F)c2)cn1 | 4.47 ± 3.1%
C[C@@H](c1nc(-c2ccc(C#N)cc2)cs1)[C@](O)(Cn1cncn1)c1ccc(F)cc1F | 5.04 ± 1.2%
O=C1[C@H](CC[C@H](O)c2ccc(F)cc2)[C@@H](c2ccc(O)cc2)N1c1ccc(F)cc1 | 6.94 ± 2.7%
O=C(NCc1ccc2c3c(cccc13)C(=O)N2)c1cccs1 | 6.15 ± 4.4%
Oc1cccc(C(Nc2nccs2)c2ccc3cccnc3c2O)c1 (stereo not given) | 4.05 ± 2%
CN(C/C=C/C#CC(C)(C)C)Cc1cccc2ccccc12 | 5.74 ± 2.2%

Same assay, conditions: infection time 6 days; 100 µM

SMILES | progeny production
COC1CC2CCC(C)C(O)(O2)C(=O)C(=O)N2CCCCC2C(=O)OC(C(C)CC2CCC(OCCO)C(OC)C2)CC(=O)C(C)/C=C(\C)C(O)C(OC)C(=O)C(C)CC(C)/C=C/C=C/C=C/1C (stereo not given) | 9.56 ± 2.5%
C[C@H]1CC[C@@]2(O)C(C)(C)[C@@H]3CC[C@@]2(C)[C@H]1C3 | 7.52 ± 7.7%
Cc1nc(N(C)C(=O)Cc2ccc(-c3ccccn3)cc2)sc1S(N)(=O)=O | 12.9 ± 8.8%
Oc1ccc2[nH]c(-c3ccccc3)nc2c1 | 11.5 ± 2.5%
O=P(O)(O)C(CCCc1cccc(Oc2ccccc2)c1)S(=O)(=O)O (stereo not given) | 8.22 ± 4.1%
CCCCCCCCC(CP(=O)(O)C(C)N)C(=O)O (stereo not given) | 18.6 ± 11%
CCNC(=O)Nc1cc(-c2ccccc2)c(-c2cncc(C(=O)O)c2)cn1 | 28.1 ± 28%
CCCCCCCc1[nH]c2ccccc2c(=O)c1O | 21.2 ± 19%
Cc1ncc([N+](=O)[O-])n1CC(O)CN1CCOCC1 (stereo not given) | 12.3 ± 8.3%
NC1C2CC3CC(C2)CC1C3 (stereo not given) | 13.2 ± 3.6%
O=C(CSc1nnc(Br)n1-c1ccc(C2CC2)c2ccccc12)Nc1ccc(C(=O)O)cc1Cl | 15.1 ± 5.4%
CCc1cc(Nc2cc(=O)n(CCN3CCN(C(=O)c4ccccc4)CC3)c(=O)[nH]2)ccc1C | 21 ± 12%
NC(=O)c1ccccc1NC(=O)c1ccc(C(=O)Nc2ccccc2C(N)=O)cc1 | 11.6 ± 6.2%
CC(C)Oc1ccc(-n2cnc3cc(/C=C\c4ccc(C(C)(C)O)cc4)ccc32)cc1 | 10.6 ± 2%
NCc1ccc(S(N)(=O)=O)cc1 | 7.3 ± 1.6%
Cc1nc2ccc(Cl)cc2c(-c2ccccc2)c1CC(=O)O | 13.8 ± 12%
Nc1nc(C(F)(F)F)cc2c1[nH]c(=O)n2Cc1ccccc1 | 17.2 ± 1.5%
NC(=O)c1nccn([C@@H]2O[C@H](CO)[C@@H](O)[C@H]2O)c1=O | 10.3 ± 7.2%
O=C(c1nc2c(C(F)(F)F)cc(C3CC3)cn2c1Cl)N1CCN([C@H]2CC[C@H](O)CC2)C(=O)C1 | 14.2 ± 1.2%
O=C(O)C[C@H]1CC[C@H](c2ccc(-c3ccc(Nc4ccc(C(F)(F)F)nc4)cn3)cc2)CC1 | 10.5 ± 6.4%

SMILES | progeny production
COc1ccc(SC(=O)N[C@H](CCC(=O)O)C(=O)O)cc1 | 11.3 ± 0.6%
Clc1ccc(COC(Cn2ccnc2)c2ccc(Cl)cc2Cl)c(Cl)c1 (stereo not given) | 8.86 ± 1.6%
COc1ccc2sc3c(c2c1)NC(C)CNC3=O (stereo not given) | 29.9 ± 22%
C[C@H](c1cccc2ccccc12)N(C)Cc1ccccc1 | 12.4 ± 7.8%
COC(=O)Nc1nc2cc([S+]([O-])c3ccccc3)ccc2[nH]1 (stereo not given) | 23 ± 20%
O=C(O)/C=C/C=C/c1cccc(Oc2cc(Cl)cc(Cl)c2)c1 | 13 ± 7.6%
CC(C)(C)c1cccc(-c2nc3cc(C(=N)N)ccc3[nH]2)c1O | 20.4 ± 23%
O=c1oc2ccc(Br)cc2cc1CSc1ncc[nH]1 | 11.1 ± 7.2%
CCN(CC)CCCC(C)Nc1ccnc2cc(Cl)ccc12 (stereo not given) | 5.16 ± 3.5%
OC1O[C@H](CSc2ccc(F)cc2)[C@@H](O)[C@H]1O (stereo not given in full) | 9.44 ± 6.8%
O=S(=O)(NCB(O)O)c1cc2c(Cl)ccc(Cl)c2s1 | 15.8 ± 20%
CC1CN(c2ncnc3c2c(-c2ccccc2)cn3-c2ccc(F)cc2)CC(C)O1 (stereo not given) | 13.4 ± 13%
Cc1c(OCC(F)(F)F)ccnc1C[S+]([O-])c1nc2ccccc2[nH]1 (stereo not given) | 11 ± 6.1%
O=C(O)c1cc(-c2ccccc2)nc2ccccc12 | 6.83 ± 4.5%
CCOC(=O)N[C@@H]1CC[C@@H]2[C@@H](C1)C[C@H]1C(=O)O[C@H](C)[C@H]1[C@H]2/C=C/c1ccc(-c2cccc(F)c2)cn1 | 9.38 ± 3.8%
C[C@@H](c1nc(-c2ccc(C#N)cc2)cs1)[C@](O)(Cn1cncn1)c1ccc(F)cc1F | 14.7 ± 10%
O=C1[C@H](CC[C@H](O)c2ccc(F)cc2)[C@@H](c2ccc(O)cc2)N1c1ccc(F)cc1 | 21 ± 14%
O=C(NCc1ccc2c3c(cccc13)C(=O)N2)c1cccs1 | 9.75 ± 6.2%
Oc1cccc(C(Nc2nccs2)c2ccc3cccnc3c2O)c1 (stereo not given) | 12.9 ± 2.9%
CN(C/C=C/C#CC(C)(C)C)Cc1cccc2ccccc12 | 17.7 ± 11%
